# Results filed as inconclusive are left out. Activity calls are given as the source filed them. Rule for the calls: active = hit-call score of the fitted dose curve at least 0.9, where 1 is the maximum; inconclusive = response in the unintended direction; inactive = score below 0.9.
# Test: TOX21_TRB_BLA_Agonist_Followup_viability: Viability Assessment in the Tox21 Thyroid Hormone Receptor beta Agonism Beta-lactamase (BLA) Follow-Up Assay (AID 2283956)
# Source text: The GeneBLAzer TRb-UAS-bla HEK293T assay kit for human TRb (ThermoFisherScientific Catalog No. K1684) was used as a secondary assay for specificity (TRb-bla). This assay contained the ligand-binding domain (LBD) of the human TRb fused to the DNA-binding domain of GAL4 stably integrated in the GeneBLAzer UAS-bla HEK293Tcell line. The reporter gene, b-lactamase, is under the transcriptional control of a UAS that binds the GAL4 DNA-binding domain. A cell viability assay was run in parallel for these cells as well using the CellTiter-Glo viability assay kit.TOX21_TRB_BLA_Agonist_Followup_viability is a component of the TOX21_TRB_BLA_Agonist_Followup assay. This component measures cell viability using the CellTiter-Glo Luciferase-coupled ATP quantitation.The assay component endpoint TOX21_TRB_BLA_Agonist_Followup_viability was analyzed with bidirectional fitting relation to DMSO as the negative control and baseline of activity. Using a type of viability reporter, loss-of-signal activity can be used to understand changes in viability. To generalize the intended target to other relatable targets, this assay endpoint is annotated to cell cycle, where the subfamily is cytotoxicity.
# Cell Media Required: Growth (90% DMEM/F-12, 10% Fetal Bovine Calf Serum, 100U/ml Penicillin, 100 ug/ml Streptomycin), Assay (10ng/mL sodium selenite, 10 ug/mL humanapo-transferrin, 10 uM ethanolamine, 10 ug/mL insulin, 500 ug/mL bovine serum albumin (BSA))Assay Protocol: TRb-bla cells were dispensed at 3,000 cells/well in 5 uL of the assay medium containing phenol red-free DMEM with 2% charcoal-stripped FBS in 1,536-well black-wall/clear-bottom plates using an FRD. After 5-h incubation at 37C/5% CO2 for cell attachment to the well bottom, 23nL of follow-up compounds dissolved in DMSO, 11 concentrations in triplicate, and the positive control (T3; agonist format) were transferred to the assay plates using a Pintool station. The assay plates were incubated at 37C/5% CO2 for 18h. One microliter LiveBLAzer FRET-B/G CCF4-AM substrate was added to each well using an FRD. After 2-h incubation at room temperature, the fluorescence intensity was measured using an Envision plate reader. Data were expressed as the ratio of 460:530nm. The cytotoxicity of the compounds was measured in the same plates by adding 4 uL of CellTiter-Glo reagent to each well and incubating the plates at room temperature for 30 min. The luminescence intensity was measured using a ViewLux plate reader.For the luciferase reporter gene assay, 5 uL/well (agonist format) and 4 uL/well (antagonist format) ONE-Glo reagent (Promega Corporation) was added using an FRD and after 30-min incubation at room temperature, the luminescence intensity was measured using a ViewLux plate reader. Data were expressed as relative fluorescence units (cell viability assay) and relative luminescence units (luciferase reporter assay).
row,SMILES,outcome
1,Nc1ncn([C@H]2C[C@H](O)[C@@H](CO)O2)c(=O)n1,inactive
2,CC(C)(C)CC(C)(C)c1ccc(O)c(Cc2ccc(Cl)cc2Cl)c1,inactive
3,CC(C)CCCCCCCOC(=O)c1ccccc1C(=O)OCCCCCCCC(C)C,inactive
4,CCCCCCC(O)CO (stereo not given),inactive
5,CCNc1nc(N)nc(Cl)n1,inactive
6,CC(C)CC(=O)O,inactive
7,CC(C)=CCC/C(C)=C\CO,inactive
8,COc1cc(C)c(/C=C/C(C)=C/C=C/C(C)=C/C(=O)O)c(C)c1C,inactive
9,CCC(C)c1cc(C(C)(C)C)c(O)c(C(C)(C)C)c1 (stereo not given),inactive
10,C=C(NC(=O)C(=C)NC(=O)c1csc(C2=NC3c4csc(n4)C4NC(=O)c5csc(n5)C(C(C)(O)C(C)O)NC(=O)C5CSC(=N5)/C(=C/C)NC(=O)C(C(C)O)NC(=O)c5csc(n5)C3(CC2)NC(=O)C(C)NC(=O)C(=C)NC(=O)C(C)NC(=O)C(C(C)CC)NC2C=Cc3c(C(C)O)cc(nc3C2O)C(=O)OC4C)n1)C(N)=O (stereo not given),inactive
11,CC1=C(/C=C/C(C)=C/C=C/C(C)=C\C(=O)O)C(C)(C)CCC1,inactive
12,O=C(O)CCCCCCNC1c2ccccc2CCc2ccccc21,inactive
13,Oc1ccccc1,inactive
14,CCCN(CCC)C(=O)SCC,inactive
15,NC(CO)(CO)CO,inactive
16,CC(C)(C)c1cc(C(C)(C)C)c(O)c(C(C)(C)C)c1,inactive
17,Nc1ccc(S(=O)(=O)Nc2nccs2)cc1,inactive
18,N[C@@H](Cc1ccc(Oc2cc(I)c(O)c(I)c2)c(I)c1)C(=O)O,inactive
19,CC(=O)Nc1ccc(C(=O)CCl)cc1,inactive
20,N[C@@H](Cc1cc(I)c(Oc2cc(I)c(O)c(I)c2)c(I)c1)C(=O)O,inactive

row,SMILES,outcome
1,CC1=C(/C=C/C(C)=C/C=C/C(C)=C/C(=O)O)C(C)(C)CCC1,inactive
2,C[C@]12CC[C@H]3C(=CCc4cc(O)ccc43)[C@@H]1CCC2=O,inactive
3,Nc1ccc(S(N)(=O)=O)cc1,inactive
4,O=C(O)Cc1cc(I)c(Oc2ccc(O)c(I)c2)c(I)c1,inactive
5,O=c1[nH]cnc2c1ncn2[C@H]1CC[C@@H](CO)O1,inactive
6,Cc1cc(C)nc(NS(=O)(=O)c2ccc(N)cc2)n1,inactive
7,C[Si](C)O[Si](C)(C)O[Si](C)(C)O[Si](C)C,inactive
8,CC1=C(/C=C/C(C)=C\C=C\C(C)=C\C(=O)O)C(C)(C)CCC1,inactive
9,O=C(O)Cc1cc(I)c(Oc2cc(I)c(O)c(I)c2)c(I)c1,inactive
10,CNC(=O)ON=C(CSC)C(C)(C)C,inactive
11,COC(=O)c1ccc(I)cc1S(=O)(=O)NC(=O)Nc1nc(C)nc(OC)n1,inactive
12,CCCCCCC(C)O (stereo not given),inactive
13,CCCCCCCCCCC,inactive
14,CSCC[C@H](NC(=O)[C@H](Cc1ccc(OS(=O)(=O)O)cc1)NC(=O)[C@@H](N)CC(=O)O)C(=O)NCC(=O)N[C@@H](Cc1c[nH]c2ccccc12)C(=O)N[C@@H](CCSC)C(=O)N[C@@H](CC(=O)O)C(=O)N[C@@H](Cc1ccccc1)C(N)=O,inactive
15,CC(=O)OCCC(C)CC(C)(C)C (stereo not given),inactive
16,CC(CCO)CCCC(C)(C)O (stereo not given),inactive
17,O=C(c1ccccc1)c1ccc(O)cc1O,inactive
18,Cc1cc(-n2c(=O)[nH]c(=O)n(C)c2=O)ccc1Oc1ccc(S(=O)(=O)C(F)(F)F)cc1,inactive
19,C=C(c1ccc(C(=O)O)cc1)c1cc2c(cc1C)C(C)(C)CCC2(C)C,inactive
20,NCC(=O)CCC(=O)O,inactive
